# Experimental data as given in PubChem BioAssay AID624287 (National Center for Advancing Translational Sciences (NCATS), 2012).
# The whole screen tested about 340,000 compounds, of which about 420 (0.12%) were called active. A call without a number means that no potency is given here. About 10% were inconclusive and are not listed. Only a selection was taken, and actives are over-represented in it overall. A number with no mark means an inactive call. Calls follow the shape of the dose curve; as a rule, active = well fitted activation curve with a large enough effect; inconclusive = small, poorly fitted or top-dose-only effect, or another doubt; inactive = no such curve, though single readings can be large or run the other way; cell line not stated here.
# Test: qHTS for Agonist of gsp, the Etiologic Mutation Responsible for Fibrous Dysplasia/McCune-Albright Syndrome: qHTS; also: nearly all actives have a fitted effect of over 60% in size;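 as to activation (cAMP increase): phosphodiesterase inhibitor Ro 20-1724 added with compounds to block cAMP breakdown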
# Conditions: gsp mutant cells, cAMP HTRF, 30 min; series mostly up to 76.9 µM
# Text: McCune-Albright syndrome (MAS) is a rare disease caused by somatic mutations in Gsgsp), a widely expressed protein central in signal transduction from G-coupled protein receptors (GPCRs). The disease symptoms are diverse, owing to the fact that the patients are mosaics with varying degrees of tissue involvement. Greater than 90% of the mutations in Gs in MAS occur at the R201 position and are equally divided between R201H and R201C. The R201 residue is central in the intrinsic GTPase activity of Gs and the H and C mutations lead to loss of, or impairment of, the GTPase activity. The intrinsic GTPase activity is necessary to terminate the interaction between Gs and adenylate cyclase, and to terminate the cAMP-mediated signaling of the given GPCR pathway. Thus, these activating mutations lead to ligand-independent activation of GPCR pathways. The tissue phenotype is determined by the role of Gs in the function of a given cell, and excess Gs/cAMP signaling in that cell. For example, pituitary somatotrophs overproduce growth hormone in a growth hormone releasing hormone-independent fashion, and gigantism/acromegaly ensues. Skeletal stem cells in the bone marrow behave as if they are under constant parathyroid hormone stimulation and fail to differentiate into osteoblasts and osteocytes, and proliferate as immature osteogenic cells and lead to the marrow fibrosis of fibrous dysplasia of bone. The goal of this project is to identify molecules with stimulatory activity at gsp mutations that will not only allow for in-depth study of the underlying molecular and cellular pathophysiology, but also serve as compounds from which drugs to treat FD/MAS can be developed NIH Chemical Genomics Center [NCGC] NIH Molecular Libraries Probe Centers Network [MLPCN] MLPCN Grant: IRP-FT-DE-2011-01 Assay Submitter (PI): Michael Collins, NIDCR
# 1.#Seed 2000 cells/well in 6 ul DMEM 10% FBS, 1% Pen/Strep, 0.5 mg/ml G418 2.#Incubate 16-24 hr at 37C, 5% CO2, 95% humidity 3.#Aspirate leaving 1 ul residual volume 4.#Dispense 5 ul/well DPBS + 1 mM CaCl2, 0.5 mM MgCl2, 0.05% BSA, 0.005% Tween 20 5.#Aspirate leaving 2 ul residual volume 6.#Dispense 23 nl/well compounds in DMSO 7.#Dispense 1 ul/well 300 uM Ro-20174 in DMEM 10% FBS 8.#Incubate 30 min at 37C, 5% CO2, 95% humidity 9.#Dispense 1.5 ul/well HTRF reagent: cAMP-d2 in lysis buffer 10.#Dispense 1.5 ul/well HTRF reagent: anti-cAMP antibody-K in lysis buffer 11.#Incubate 30 min at room temperature 12.#Detect HTRF signal using EnVision plate reader
# Potency is read from the fitted curve at half-maximal effect.
SMILES,Potency,activation (cAMP increase)
CSc1ncccc1C(=O)N1CCCC(Nc2ccc(F)c(F)c2)C1 (stereo not given),inactive,
C=CCn1c(SCC(=O)CC(=O)OCC)nc2cc(C(=O)N3CCC(C(N)=O)CC3)ccc2c1=O,,4.18% [at 15.4 µM]
CC(OC(=O)c1ccc(NC(=O)CC#N)cc1)C(=O)Nc1ccc(S(=O)(=O)N2CCCC2)cc1 (stereo not given),inactive,
CC(=O)Nc1ccc(C=Cc2ccc([N+](=O)[O-])cc2)cc1,inactive,
C/[N+]([O-])=C\c1ccc([N+](=O)[O-])o1,28.2 µM (active),
O=C1CC[C@@H](C(=O)N2CSC[C@@H]2C(=O)Nc2ccc(C(F)(F)F)cc2)N1,inactive,
CC(Sc1ccc(S(=O)(=O)N2CCN(C)CC2)cn1)C(=O)NC1CCCC(C)C1C (stereo not given),inactive,
COc1ccc(Cl)cc1NC(=O)CN(C)C(=O)c1cn(-c2ccccc2)nc1-c1cccs1,inactive,
Cn1c(=O)c2cn(-c3cccc4ccccc34)cc2n(C)c1=O,,-9.96% [at 15.4 µM]
CCn1c(SCC(=O)NCC2CCCO2)nc2ccccc21 (stereo not given),inactive,
CCCc1c(C)nc2scc(-c3ccc(Cl)cc3)n2c1=O,inactive,
COCOCCn1cc(CN2CCS(=O)(=O)N(Cc3ccc(-c4ccc(OC)cc4)cc3)C(CC(C)C)C2=O)nn1 (stereo not given),inactive,
COC(=O)C[C@H]1C[C@@H]2c3cc(N(C)C)ccc3O[C@@H]2[C@H](CO)O1,inactive,
CC1(C2CC2)NC(=O)N(CC(=O)N2CCN(c3ccccc3F)CC2)C1=O (stereo not given),inactive,
O=C(CCc1ccc(O)cc1)NN=Cc1cc(Br)ccc1O,inactive,
CC1C(C)N(C(=O)CCl)c2ccccc2N1C(=O)CCl (stereo not given),,-0.561% [at 15.4 µM]
NC(CSC(c1ccccc1)(c1ccccc1)c1ccc(-c2ccccc2)cc1)C(=O)O (stereo not given),inactive,
Cc1cnc(NC(=O)Cn2cnc3c2c(=O)n(C)c(=O)n3C)s1,,0.329% [at 15.4 µM]
COCCn1c(SCC(=O)Nc2ccc(F)cc2F)nc2c(c1=O)SCC2,inactive,
C=CCn1nc(C(=O)OCC)cc1-c1sc(NC(=O)c2ccccc2)nc1C,inactive,
CCc1ccc(S(=O)(=O)N/N=C\c2ccc([N+](=O)[O-])o2)cc1,inactive,
O=Nc1c(O)cc(O)c2ccccc12,inactive,
Cc1ccc(S(=O)(=O)N2C[C@H]3n4c(=O)ccc(=O)n4C[C@H](OC(=O)NC4CCCC4)[C@@]3(O)C2)cc1,inactive,
COc1ccc2c(c1)CCCO[C@]21O[C@H](CCO)C[C@H](O)[C@H]1O,inactive,

SMILES,Potency,activation (cAMP increase)
O=C(NCc1ccccc1)C1CNCC(C(=O)NCc2ccccc2)C1 (stereo not given),inactive,
CCCCCCNC(=O)O[C@H]1CN(C(=O)OC(C)C)N(C(=O)OC(C)C)[C@@H]2CN(S(=O)(=O)c3ccc(C)cc3)C[C@]12O,inactive,
CCOc1cc(/C=N/NC(=O)c2c(C)nc3ccc(Cl)cn23)ccc1O,inactive,
O=C(OCc1ccccc1)N1CCC2CC1c1cc(N3CCN(S(=O)(=O)c4cc(Cl)cc(Cl)c4)CC3)ccc12 (stereo not given),inactive,
Cc1cc(C)nc(N/N=C/c2ccc([N+](=O)[O-])o2)n1,inactive,
C[C@@H]1CN([C@@H](C)CO)C(=O)c2cc(Br)cnc2O[C@H]1CN(C)Cc1ccc(-c2ccccc2)cc1,inactive,
COc1cccc2c1OCC(CN1CCN(C3CCCCC3)C(CCO)C1)=C2 (stereo not given),7.94 µM (active),
CC(=O)Nn1cc2c(=O)n(C)c(=O)n(C)c2c1,7.94 µM (active),
CSc1ncnc2c1ncn2CCCNCC1CCCCC1,inactive,
CCN(CC)C(=O)C1=C(C)N(Cc2ccccc2)C(=O)C(CC(=O)NC(c2ccccc2)c2ccccc2)C1 (stereo not given),inactive,
OCCC1CN(Cc2ccc3nsnc3c2)CCN1C1CCCC1 (stereo not given),inactive,
CC1(C)CC(=O)C=C(c2ccc(COC(=O)c3cc(F)cc(F)c3)cc2)C1=O,inactive,
Cc1ccc(-c2ccc(CN3C(C(C)C)C(=O)N(Cc4cn(CCC5OCCO5)nn4)CCS3(=O)=O)cc2)cc1 (stereo not given),inactive,
COc1ccc(/C=C2\SC(=S)N(CCC(=O)N3CCOCC3)C2=O)cc1OC,inactive,
O=S1(=O)CCN(C2CCCCCCCCCCC2)CC1,inactive,
O=S(=O)(c1cccc(C(F)(F)F)c1)N1c2ccccc2-n2cccc2C1c1cccnc1 (stereo not given),inactive,
CN(c1ccccc1)S(=O)(=O)c1ccc(C(=O)NCc2cccnc2)cc1,inactive,
COc1ccc(C(=O)NC2=NCCS2)c(OC)c1,inactive,
CC(C)n1ncc2c(C(=O)N3CCN(Cc4cccs4)CC3)cc(C3CC3)nc21,inactive,
Cc1ccc(CCNC(=O)CN2C(=O)CSc3ccc(S(=O)(=O)N4CCOCC4)cc32)cc1,inactive,
CN(C(=O)COC(=O)Cn1cnc2c1c(=O)n(C)c(=O)n2C)C1(C#N)CCCCC1,28.2 µM (active),
Cc1ccc(NC(=O)COC(=O)CN2CCSC2=O)cc1F,inactive,
CC1=C(C(=O)N(C)C)CC(CC(=O)NCCN2CCOCC2)C(=O)N1Cc1ccccc1 (stereo not given),inactive,
O=C(COC(=O)c1cncc(Br)c1)Nc1ccc(S(=O)(=O)N2CCOCC2)cc1,inactive,

SMILES,Potency,activation (cAMP increase)
O=NN(CCCl)C(=O)NCCc1cccc[n+]1[O-],inactive,
O=C(COC(=O)Cc1ccc(Cl)cc1Cl)NCc1ccco1,inactive,
C=CCn1c2ccccc2c2nnc(SC(CC)C(=O)Nc3nc(C)c(C(=O)OCC)s3)nc21 (stereo not given),inactive,
CSc1ncnc2c1ncn2CCCNCc1ccco1,inactive,
CCCCCCN1C[C@H](O)[C@@H](n2cc(C3CC3)nn2)C[C@@H]1c1ccc(Cl)cc1,inactive,
COc1ccc(C(=O)Nc2cccc(NC(=O)c3ccc(OC)cc3OC)n2)c(OC)c1,15.8 µM (active),
Cc1ccc([C@H]2N[C@]3(CCCN(Cc4ccccc4)C3=O)[C@H]3C(=O)N(Cc4ccccc4)C(=O)[C@@H]23)cc1,inactive,
COC(=O)c1ccccc1N=NNc1ccc([N+](=O)[O-])cc1,inactive,
OCCC1CN(Cc2ccc3nsnc3c2)CCN1C1CCCCC1 (stereo not given),inactive,
Cc1ccc(Cc2c(-c3ccc(C)cc3)nc3c4ccccc4ccn23)cc1,inactive,
O=C(c1ccc(CS(=O)Cc2ccccc2Cl)o1)N1CCN(c2ccccc2)CC1 (stereo not given),inactive,
Cc1ccc([C@H]2N[C@]3(CCCN(CC4CCCCC4)C3=O)[C@H]3C(=O)N(Cc4ccccc4)C(=O)[C@@H]23)cc1,inactive,
COc1ccc(C(=O)NC(C)CCc2ccccc2)c(OC)c1 (stereo not given),inactive,
O=C(NCCS(=O)(=O)N1CCN(c2ccccc2)CC1)c1cc(=O)c2ccccc2o1,inactive,
Cn1c(=O)c2c(SCC(=O)NCC3CCCO3)nc(CC(C)(C)C)nc2n(C)c1=O (stereo not given),14.1 µM (active),
COc1ccc(-c2c3c(=O)n(C)c(=O)n(C)c3cn2NC(C)=O)cc1,inactive,
Cc1cc(C)c2c(=O)n3c(nc2c1)C(CC(C)C)NC(=O)c1cc2ccccc2cc1-3 (stereo not given),inactive,
COc1cc2c(cc1OC)CN(C(C)C(=O)Nc1cccc(S(=O)(=O)N3CCOCC3)c1)CC2 (stereo not given),10 µM (active),
Cc1ccc(-c2ccc(C3=CC(=O)CC(C)(C)C3=O)cc2)cc1,inactive,
COc1ccc(OC)c(C(=O)NC2CCCc3c2cnn3-c2cc(C)cc(C)c2)c1 (stereo not given),inactive,
COc1ccc(CN2C[C@H]3CON(C)[C@H]3C[C@H]2c2ccc(-c3cccc(F)c3)cc2)cc1,inactive,
COc1ccc(S(=O)(=O)N(C)C)cc1NC(=O)COC(=O)c1n[nH]c2ccccc12,inactive,
O=C(N=C1SC2CS(=O)(=O)CC2N1Cc1ccccc1)c1ccccc1 (stereo not given),inactive,
O=C1OCCC1=COCCCCOC=C1CCOC1=O,inactive,

SMILES,Potency,activation (cAMP increase)
CCCCCCn1c(=O)n2n(c1=O)C[C@]1(OC(=O)NCc3ccc(OC)c(OC)c3)CN(S(=O)(=O)c3ccc(C)cc3)C[C@]1(O)C2,inactive,
Cc1onc(-c2ccccc2)c1-c1nnc(COC(=O)c2ccc(N(C)C)cc2)o1,inactive,
CNc1nc(-c2ccccc2)cc(-c2ccccc2)n1,inactive,
Cc1cc(Cl)ccc1C(=O)C1CCCN(C(=O)c2ccc3c(c2)OCO3)C1 (stereo not given),inactive,
Cc1ccc(S(=O)(=O)N(CCc2ccccc2)c2ccc3c(c2)C2CC3CCN2C(=O)OCc2ccccc2)cc1 (stereo not given),inactive,
CCc1ccccc1NC(=O)CN1CCN(C(=O)c2cc(C3CC3)nn2-c2ccccc2)CC1,inactive,
CCOC(=O)C=Cc1ccc(C(=O)OCC)[nH]1,inactive,
C[C@H]1Cn2cnc(C(=O)N[C@@H](Cc3c[nH]c4ccccc34)C(=O)OC(C)(C)C)c2C(=O)N1,inactive,
O=C(Nc1ccc(S(=O)(=O)Nc2ncccn2)cc1)c1cncc(Br)c1,inactive,
CCN(CC)C(=O)c1sc2nc(-c3ccccc3)ccc2c1N,,-3.88% [at 15.4 µM]
CCCc1nc(SCC(=O)N2CCCC2)c2c(=O)n(C)c(=O)n(C)c2n1,inactive,
COc1cccc(OCC(=O)NCCS(=O)(=O)N2CCN(c3ccccc3)CC2)c1,inactive,
O=C(CSc1ccc(Cl)cc1)NC1CC1,inactive,
CCOc1ncccc1C(=O)Nc1ccc2c(c1)OCCO2,inactive,
CCOC(=O)c1cc(-c2sc(NC(=O)c3ccccc3)nc2C)n(CCO)n1,inactive,
CS(=O)(=O)c1sc2nc(-c3ccccc3)cc(-c3ccccc3)c2c1N,7.08 µM (active),
Cc1ccc(C(=O)N2CCCc3ccccc32)c(Cl)c1,inactive,
COC(=O)C(C)Sc1ccc2nnc(-c3cccc(F)c3)n2n1 (stereo not given),10 µM (active),
COc1cc2ccc(C(C)=O)c(O)c2cc1OC,inactive,
COc1cccc(NC(=O)CN(C)C(=O)c2cc(Cl)nc3ccccc23)c1,inactive,
CC(OC(=O)c1cccnc1Cl)C(=O)NC1CCCCC1 (stereo not given),inactive,
CN(C)C(CNC(=O)c1cc(Br)c(Br)s1)c1ccco1 (stereo not given),inactive,
O=C(c1ncn2c1c(=O)[nH]c1ccccc12)N1CCc2ccccc2C1,inactive,
